From PubChem BioAssay (Tox21) come the findings set out here.

Molecules are shown by their SMILES. A number with no mark means an inactive call. Results filed as inconclusive are left out. Active and inactive are the calls of the source. Unless noted, calls come from the whole dose curve.

Experiment [1] can be described thus: Nuclear factor erythroid 2-related factor 2/antioxidant responsive element (Nrf2/ARE) small molecule agonists: luciferase reporter gene qHTS assay in human keratinocytes (AID 1919969). Note: nearly all actives have a fitted effect of over 35% in size. Note: potency is the fitted concentration of half-maximal effect.
For experiment [2], the target named is Gonadotropin-releasing hormone receptor (Homo sapiens) (UniProt P30968). In words: Human gonadotropin-releasing hormone receptor (GnRHR) small molecule agonists, calcium flux assay in GnRHR-HEK293 cells (AID 1920063). Note: nearly all actives have a fitted effect of over 35% in size. In short, it runs like this:
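Agonist activity was measured as intracellular calcium flux in HEK293 cells engineered to stably express human GnRHR. After dye loading for 1 hour at 37 C, compounds in DMSO were added and fluorescence was followed for 3 minutes.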

Experiment [3] addresses KiSS-1 receptor (Homo sapiens) (UniProt Q969F8). In words: Human kisspeptin (KISS1R) small molecule agonists, calcium flux assay in KISS1R-HEK293 cells (AID 1920064; active = well fitted activation curve with a large enough effect in the repeat runs). A digest of the protocol:
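Agonist activity is monitored as intracellular calcium rise in engineered HEK293 cells carrying human KISS1R. Cells are dye-loaded for 1 h at 37 C before compound addition, and fluorescence is recorded for 3 min.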

Experiment [4] is described as follows: G protein-coupled receptor (GPCR) small molecule agonists, calcium flux assay: HEK293 wild type cell line counter screen (AID 1920065). A digest of the protocol:
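Seed cells, incubate 18 h (37 C, 5% CO2); add calcium dye, 1 h at 37 C; pin-transfer compounds, ATP control or DMSO; read fluorescence 480/540 nm each second for 3 min.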

A short description of experiment [5]: p53 small molecule agonists, cell-based qHTS assay with human liver microsomes (AID 1963577). In short, it runs like this:
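p53RE-bla cells, 4,000/well, compound added after 5 h, with human liver microsomes 0.5 mg/mL and NADPH 0.5 mg/mL final; 16 h at 37 C, then LiveBLAzer 2 h RT, fluorescence.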

Experiment [6] can be described thus: p53 small molecule agonists, cell-based qHTS assay with rat liver microsomes (AID 1963578). In short, it runs like this:
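p53RE-bla cells, 4,000/well, pre-incubated 5 h, then given compounds plus rat liver microsomes (0.5 mg/mL final) and NADPH (0.5 mg/mL final). Incubation 16 h at 37 C; beta-lactamase reporter read by LiveBLAzer fluorescence after 2 h at room temperature.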

Experiment [7] can be described thus: p53 small molecule agonists, cell-based qHTS assay with human liver microsomes: qHTS cell viability counter screen (AID 1963579). Note: nearly all actives have a fitted effect of over 45% in size. A digest of the protocol: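 p53RE-bla cells, 4,000/well, dosed 5 hours after plating, with human liver microsomes (0.5 mg/mL final) plus NADPH (0.5 mg/mL final), 16 hours at 37 C. Viability read as CellTiter-Glo luminescence after 30 min at room temperature.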

Experiment [8] is described as follows: p53 small molecule agonists, cell-based qHTS assay with rat liver microsomes: qHTS cell viability counter screen (AID 1963580). Note: nearly all actives have a fitted effect of over 45% in size. A digest of the protocol:
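Cytotoxicity counter screen: intracellular ATP measured by CellTiter-Glo luminescence in the same wells as the beta-lactamase reporter read, on HCT-116 p53RE-bla cells exposed 16 h at 37 C to compounds with rat liver microsomes and NADPH, each 0.5 mg/mL final.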

Experiment [9] is described as follows: p53 small molecule agonists, cell-based qHTS assay: qHTS cell viability counter screen (AID 1963581). Note: nearly all actives have a fitted effect of over 45% in size. A digest of the protocol:
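Viability was counter-screened in parallel with the p53 agonist reporter by measuring intracellular ATP luminescence in the same HCT-116 p53RE-bla wells after 16 h compound treatment at 37 C.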

Experiment [10] in a line: p53 small molecule agonists, cell-based qHTS assay (AID 1963582; active = well fitted activation curve with a large enough effect in the signal ratio in the repeat runs, not every such curve was filed as active; the % refers to the signal ratio). A digest of the protocol:
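Cells carrying a p53-responsive bla reporter are treated with test compounds for 16 h at 37 C; beta-lactamase activity is then detected with LiveBLAzer B/G FRET substrate after 2 h at room temperature.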

Experiment [11] concerns the target 5-hydroxytryptamine receptor 2A (Homo sapiens) (UniProt P28223). In words: 5-hydroxytryptamine receptor 2A (HTR2A) small molecule agonists, cell-based qHTS assay (AID 1963587). Note: nearly all actives have a fitted effect of over 30% in size. A digest of the protocol:
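CHO cells stably expressing human HTR2A, plated 18 h, loaded with calcium dye 1 h at 37 C. Agonist mode: compounds added and intracellular calcium fluorescence recorded kinetically for 2 min at 1 sec intervals.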

The target in experiment [12] is Muscarinic acetylcholine receptor M1 (Homo sapiens) (UniProt P11229). In words: Cholinergic receptor muscarinic 1 (CHRM1) small molecule antagonists, cell-based qHTS assay (AID 1963588). Note: nearly all actives have a fitted effect of over 40% in size. A digest of the protocol:
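Compounds were tested at 15 concentrations in three independent runs. Dye-loaded CHRM1-CHO cells were exposed 5 min at room temperature before stimulation by acetylcholine added at 50nM. Intracellular calcium was read kinetically on FDSS for 3 min.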

The target is the same in experiment [13]. In words: Cholinergic receptor muscarinic 1 (CHRM1) small molecule agonists, cell-based qHTS assay (AID 1963589). Note: nearly all actives have a fitted effect of over 35% in size. In short, it runs like this: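 Cells were plated and incubated 18 h at 37 C/5% CO2, loaded with calcium dye for 1 h at 37 C, then treated with compounds in DMSO. Fluorescence was recorded kinetically at 1 sec intervals.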
Experiment [14] can be described thus: cAMP Responsive Elements (CRE) small molecule agonists, cell-based qHTS assay (AID 1963590). A digest of the protocol:
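Cells carrying a CRE-driven beta-lactamase reporter (HEK 293T) are seeded, incubated overnight (18 h), and treated with test compounds for 3 h at 37 C; reporter activity is then detected with a FRET substrate after 2 h at room temperature.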

Experiment [15] is described as follows: cAMP Responsive Elements (CRE) small molecule antagonists, cell-based qHTS assay (AID 1963591; active = well fitted inhibition curve with a large enough effect in the signal ratio in the repeat runs, not every such curve was filed as active; the % refers to the signal ratio). A digest of the protocol: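 Cells (CRE-bla HEK 293T, DMEM with 10% dialyzed FBS and 25 mM HEPES) are seeded and incubated 18 h. Compounds are added with NKH477 agonist at 0.25 uM final for 3 h, then FRET substrate for 2 h.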
For experiment [16], the target named is Beta-2 adrenergic receptor (Homo sapiens) (UniProt P07550). In words: Adrenergic beta2 receptor (ADRB2) small molecule antagonists, cell-based qHTS assay (AID 1963592). Note: series mostly up to about 92 µM; nearly all actives have a fitted effect of over 50% in size. In short, it runs like this: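 Assay format: CHO-ADRB2 cells, 18-20hr seeding at 37C/5% CO2, then compound plus 1nM isoproterenol agonist mix for 0.5hr RT. Homogeneous time-resolved fluorescence cAMP detection after 1hr, expressed as 665/615 nm ratio.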
Beta-2 adrenergic receptor (Homo sapiens), sequence (P07550 whole entry, looked up): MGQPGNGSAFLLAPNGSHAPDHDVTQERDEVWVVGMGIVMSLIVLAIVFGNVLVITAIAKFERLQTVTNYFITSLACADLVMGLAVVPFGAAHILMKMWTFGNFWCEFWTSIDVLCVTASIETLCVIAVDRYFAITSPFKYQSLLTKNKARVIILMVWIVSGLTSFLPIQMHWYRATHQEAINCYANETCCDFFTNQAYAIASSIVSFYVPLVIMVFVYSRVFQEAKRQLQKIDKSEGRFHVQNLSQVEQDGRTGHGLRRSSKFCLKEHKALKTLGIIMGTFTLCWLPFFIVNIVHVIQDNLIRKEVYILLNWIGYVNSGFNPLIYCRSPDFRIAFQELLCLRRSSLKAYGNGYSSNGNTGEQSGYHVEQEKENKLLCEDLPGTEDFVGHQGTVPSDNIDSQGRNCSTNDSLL

The target in experiment [17] is D(2) dopamine receptor (Homo sapiens) (UniProt P14416). In words: Dopamine D2 receptor (DRD2) small molecule agonists, cell-based qHTS assay (AID 1963594). Note: nearly all actives have a fitted effect of over 35% in size. In short, it runs like this:
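HEK293 cells stably expressing human DRD2, pre-treated with PDE inhibitor Ro20-1724 (0.1 mM final) and compound 10 min at room temperature, then stimulated with NKH477 (200nM […]) for 30 min. cAMP read by HTRF (665/620 nm).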

The target is the same in experiment [18]. In words: Dopamine D2 receptor (DRD2) small molecule antagonists, cell-based qHTS assay (AID 1963595; active = well fitted inhibition curve with a large enough effect in the signal ratio in the repeat runs, with a control signal flat; the % refers to the signal ratio). A digest of the protocol: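 HEK293 cells stably expressing DRD2, preincubated with 0.1 mM Ro20-1724 and compounds 10 min, were stimulated with 200 nM NKH477 plus 12 nM quinpirole for 30 min at room temperature; cAMP measured by HTRF (665/620 nm).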
Experiment [19] concerns the target 5-hydroxytryptamine receptor 2A (Homo sapiens) (UniProt P28223). In words: 5-hydroxytryptamine receptor 2A (HTR2A) small molecule antagonists, cell-based qHTS assay (AID 1963586). Note: nearly all actives have a fitted effect of over 45% in size. A digest of the protocol:
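CHO cells stably expressing human HTR2A were plated for 18 h at 37 C, then loaded with calcium dye for 1 h. Compounds were preincubated 5 min at room temperature before DOI (4 nM solution) was added. Kinetic fluorescence was read for 3 min.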

For experiment [20], the target named is Beta-2 adrenergic receptor (Homo sapiens) (UniProt P07550). In words: Adrenergic beta2 receptor (ADRB2) small molecule agonists, cell-based qHTS assay (AID 1963593).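 Note: CHO cells stably overexpressing human ADRB2.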 In short, it runs like this: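 CHO cells stably over-expressing ADRB2 were plated overnight at 37C, then dosed with compounds plus a stimulation mix containing 100uM IBMX and 25uM Ro-20-1724 for 0.5hr at room temperature. cAMP was measured by HTRF competition, 1hr.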

Muscarinic acetylcholine receptor M1 (Homo sapiens), sequence (P11229 whole entry, looked up): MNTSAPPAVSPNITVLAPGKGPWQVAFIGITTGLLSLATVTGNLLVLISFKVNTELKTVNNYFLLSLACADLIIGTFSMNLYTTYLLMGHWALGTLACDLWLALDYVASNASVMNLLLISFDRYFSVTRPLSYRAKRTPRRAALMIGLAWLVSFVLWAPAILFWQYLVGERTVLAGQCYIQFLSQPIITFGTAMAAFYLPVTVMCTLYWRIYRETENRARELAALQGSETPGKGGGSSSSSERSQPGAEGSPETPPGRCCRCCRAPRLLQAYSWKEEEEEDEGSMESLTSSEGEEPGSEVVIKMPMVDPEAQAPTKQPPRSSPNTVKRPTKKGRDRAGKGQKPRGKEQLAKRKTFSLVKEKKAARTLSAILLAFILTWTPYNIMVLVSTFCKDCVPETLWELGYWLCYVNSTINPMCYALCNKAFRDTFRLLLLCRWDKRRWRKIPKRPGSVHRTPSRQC
5-hydroxytryptamine receptor 2A (Homo sapiens), sequence (P28223 whole entry, looked up): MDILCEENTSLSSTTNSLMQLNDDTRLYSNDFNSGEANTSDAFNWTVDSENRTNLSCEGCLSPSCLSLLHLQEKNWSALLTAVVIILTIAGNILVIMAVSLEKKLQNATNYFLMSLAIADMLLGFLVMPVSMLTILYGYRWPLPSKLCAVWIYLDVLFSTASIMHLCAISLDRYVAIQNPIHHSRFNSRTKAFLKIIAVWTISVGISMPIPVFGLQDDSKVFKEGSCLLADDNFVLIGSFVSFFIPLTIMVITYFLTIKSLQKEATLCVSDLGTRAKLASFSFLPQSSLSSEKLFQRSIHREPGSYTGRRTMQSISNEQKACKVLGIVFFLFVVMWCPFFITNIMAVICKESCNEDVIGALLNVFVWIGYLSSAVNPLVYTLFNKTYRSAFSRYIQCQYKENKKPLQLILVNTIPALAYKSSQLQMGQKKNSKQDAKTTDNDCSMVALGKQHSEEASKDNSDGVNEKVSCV
Gonadotropin-releasing hormone receptor (Homo sapiens), sequence (P30968 whole entry, looked up): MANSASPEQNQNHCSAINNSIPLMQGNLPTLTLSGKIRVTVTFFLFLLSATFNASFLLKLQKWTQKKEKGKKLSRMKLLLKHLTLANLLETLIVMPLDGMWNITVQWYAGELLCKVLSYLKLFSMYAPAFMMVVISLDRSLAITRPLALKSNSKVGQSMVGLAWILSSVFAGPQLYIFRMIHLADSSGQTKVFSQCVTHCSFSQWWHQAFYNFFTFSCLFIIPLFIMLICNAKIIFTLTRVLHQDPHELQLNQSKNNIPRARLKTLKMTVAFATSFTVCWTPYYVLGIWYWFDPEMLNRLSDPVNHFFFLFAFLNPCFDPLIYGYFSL
KiSS-1 receptor (Homo sapiens), sequence (Q969F8 whole entry, looked up): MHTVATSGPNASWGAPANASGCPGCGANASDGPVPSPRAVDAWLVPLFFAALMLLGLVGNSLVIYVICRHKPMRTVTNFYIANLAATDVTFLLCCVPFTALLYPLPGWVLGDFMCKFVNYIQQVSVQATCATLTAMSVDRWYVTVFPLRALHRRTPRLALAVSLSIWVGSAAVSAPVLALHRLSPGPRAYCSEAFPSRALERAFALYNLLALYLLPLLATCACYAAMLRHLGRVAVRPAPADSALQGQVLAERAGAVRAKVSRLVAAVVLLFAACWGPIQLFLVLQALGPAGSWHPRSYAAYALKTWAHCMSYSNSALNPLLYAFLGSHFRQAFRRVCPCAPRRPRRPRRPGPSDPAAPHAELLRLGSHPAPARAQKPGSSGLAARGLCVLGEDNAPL
D(2) dopamine receptor (Homo sapiens), sequence (P14416 whole entry, looked up): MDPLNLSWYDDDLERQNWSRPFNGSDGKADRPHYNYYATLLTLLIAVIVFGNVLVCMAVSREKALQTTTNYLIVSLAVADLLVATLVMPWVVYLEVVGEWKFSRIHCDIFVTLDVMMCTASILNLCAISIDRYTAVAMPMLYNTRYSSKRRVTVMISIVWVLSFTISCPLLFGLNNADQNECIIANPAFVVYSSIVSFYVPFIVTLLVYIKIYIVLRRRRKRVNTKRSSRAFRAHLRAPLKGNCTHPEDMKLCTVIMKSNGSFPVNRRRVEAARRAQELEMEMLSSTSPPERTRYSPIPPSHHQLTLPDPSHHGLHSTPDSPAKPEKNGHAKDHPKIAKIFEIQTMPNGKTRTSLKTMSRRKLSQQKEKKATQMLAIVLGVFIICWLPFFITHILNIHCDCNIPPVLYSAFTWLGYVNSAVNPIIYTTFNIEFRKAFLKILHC

For `C=CC[N+]1([C@H]2C[C@H]3[C@@H]4CC[C@H]5C[C@H](OC(C)=O)[C@@H](N6CCCCC6)C[C@]5(C)[C@H]4CC[C@]3(C)[C@H]2OC(=O)CC)CCCCC1`, the Potency result in [1], in experiment [2], in experiment [3], in experiment [4], in experiment [5] and in experiment [6] was “inactive” throughout. For the same molecule, the Potency result in experiment [7], in experiment [8], in experiment [9], in experiment [10], in experiment [11] and in [12] was “inactive” each time. Also, the Potency entry in experiment [13], in experiment [14], in experiment [15], in experiment [16], in experiment [17] and in experiment [18] was “inactive” throughout.

Consider `O=C(CCCCCCC(=O)Nc1ccccc1)NO`, for which the Potency in [1] is 8.41 µM (active). Moreover, the Potency entry in experiment [2], in experiment [3], in experiment [4], in experiment [5], in experiment [6] and in experiment [7] was “inactive” each time. Besides, the Potency result in [8], in experiment [9], in experiment [10], in experiment [19], in experiment [11] and in experiment [12] was “inactive” in each case. Also, the Potency result in experiment [13], in [20] and in [17] was “inactive” each time.

Turning to `COc1ccc(-c2ccc3cc(C(=O)O)ccc3c2)cc1C12CC3CC(CC(C3)C1)C2`, the Potency entry in experiment [1], in experiment [2], in experiment [3], in [4], in [5] and in experiment [6] was “inactive” in each case. The Potency entry in experiment [7], in [8], in experiment [9], in experiment [10], in experiment [19] and in [11] was “inactive” each time. The Potency entry in [12], in [13], in [14], in [15], in experiment [16] and in experiment [17] was “inactive” each time. Further, the Potency result in experiment [18] is “inactive”.

Consider `O=C(CS)OCCOC(=O)CS`, for which the Potency result in experiment [4], in experiment [5], in [6], in experiment [7], in [8] and in [9] was “inactive” throughout. Besides, the Potency entry in experiment [10], in [19], in experiment [11], in experiment [12], in [13] and in experiment [14] was “inactive” each time. The Potency result in experiment [16], in experiment [17] and in [18] was “inactive” in each case.

For `O=[N+]([O-])c1ccc(NCCO)c(OCCO)c1`, the Potency entry in [1], in experiment [2], in experiment [3], in experiment [4], in [5] and in [6] was “inactive” in each case. Also, the Potency entry in [7], in experiment [8], in experiment [9], in experiment [10], in experiment [19] and in experiment [11] was “inactive” throughout. In addition, the Potency entry in [12], in experiment [13], in experiment [14], in experiment [16], in [17] and in experiment [18] was “inactive” throughout.

As to `CCCCC/C=C\C=C\C(=O)OCC`, the Potency in [1] was 25.4 µM (active). The Potency result in experiment [2], in experiment [3], in experiment [4], in [5], in [6] and in experiment [7] was “inactive” in each case. The Potency entry in experiment [8], in experiment [9], in experiment [10], in [13], in experiment [16] and in [20] was “inactive” each time. The Potency entry in experiment [17] and in experiment [18] was “inactive” throughout.

Consider `O=[N+]([O-])c1ccc(O)cc1`, for which the Potency entry in [1], in experiment [2], in experiment [3], in [4], in [5] and in [6] was “inactive” throughout. Besides, the Potency entry in experiment [7], in [8], in experiment [9], in [10], in [11] and in experiment [12] was “inactive” in each case. The Potency result in experiment [14], in experiment [15], in [16], in [20] and in [17] was “inactive” each time.
